PubChem BioAssay (EPA / NIEHS)
Records with an inconclusive call do not appear. Calls of active or inactive are those of the source. How the source made its calls: active means hit-call score of the fitted dose curve at least 0.9, where 1 is the maximum; inconclusive means response in the unintended direction; inactive means score below 0.9.

biological target: human Vitamin D Receptor (VDR), VDR (gene 7421) (UniProt P11473); assay: ATG_VDR_TRANS: Attagene TRANS-FACTORIAL HepG2 Assay for human Vitamin D Receptor (VDR) (AID 2283022)
Sequence (P11473 whole entry, looked up, the tested form may be a part): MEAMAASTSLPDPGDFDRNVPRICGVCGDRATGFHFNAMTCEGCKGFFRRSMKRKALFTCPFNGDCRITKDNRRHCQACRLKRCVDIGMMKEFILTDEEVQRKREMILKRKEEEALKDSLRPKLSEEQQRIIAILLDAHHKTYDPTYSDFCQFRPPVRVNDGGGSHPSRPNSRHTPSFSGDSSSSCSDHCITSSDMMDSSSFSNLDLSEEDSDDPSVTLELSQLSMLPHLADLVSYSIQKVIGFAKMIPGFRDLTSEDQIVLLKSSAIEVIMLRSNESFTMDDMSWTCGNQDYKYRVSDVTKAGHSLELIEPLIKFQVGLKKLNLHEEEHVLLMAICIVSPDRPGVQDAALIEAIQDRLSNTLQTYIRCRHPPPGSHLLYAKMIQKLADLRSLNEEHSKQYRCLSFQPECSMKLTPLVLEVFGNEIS
How it was run: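 Steps: transfect HepG2 with GAL4-UAS-driven reporter constructs; dose compounds 24 h; isolate RNA, reverse-transcribe, PCR-amplify with 6-FAM-labelled primer extension and HpaI digestion; quantify fragments by capillary electrophoresis relative to DMSO.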

outcome, inactive:
COC(C)CCO (centres undefined)
CC(C)=CCC[C@H](C)CC=O
COCCOCCOCCOCCOCCO
CC(C)C1CCC(O)CC1 (centres undefined)
NCCCCCCN
CCCC1CCC(=O)O1 (centres undefined)
CC1(C)CCC(C)(C)c2cc(C(=O)Nc3ccc(C(=O)O)cc3)ccc21
CC(C)(C)NC(N)=O
COc1nc(C)nc(N)n1
CCCCCCCCCOC(C)=O
CC1=CC(=O)NS(=O)(=O)O1
COc1ccc(OC)c(OC)c1
CC(C)C[C@H]1C(=O)N2CCC[C@H]2[C@]2(O)O[C@](NC(=O)[C@@H]3C=C4c5cccc6[nH]c(Br)c(c56)C[C@H]4N(C)C3)(C(C)C)C(=O)N12
COc1cc(C(C)(C)C)c(O)c(C(C)(C)C)c1
C=COCCOCCOCCOC=C
c1cc(C(c2ccc(OCC3CO3)cc2)c2ccc(OCC3CO3)cc2)ccc1OCC1CO1 (centres undefined)
CC(=O)OCC=Cc1ccccc1
CC(C)c1cccc(O)c1
CC(CCO)CCCC(C)(C)O (centres undefined)
COC(=O)OC
CCC(C)(O)CCC=C(C)C (centres undefined)
Nc1ccc(F)c([N+](=O)[O-])c1
COc1ccc(NC(=O)CC(C)=O)cc1
CC(=O)OCCOC(C)=O
CC(C)(C)c1cc(CCC(=O)NN)cc(C(C)(C)C)c1O
CC(C)CCCCCCCOC(=O)c1ccc(C(=O)OCCCCCCCC(C)C)c(C(=O)OCCCCCCCC(C)C)c1
OC1C(O)C(O)C(O)C(O)C1O (centres undefined)
C=CC(=O)OCC(O)COc1ccccc1 (centres undefined)
Clc1ccc(Cl)c(Cl)c1Cl
C=C(C)C(=O)O
ClCCCl
O=C(O)CCCCC1CCSS1 (centres undefined)
Nc1nc2ccc([N+](=O)[O-])cc2s1
COc1ccc(Cl)cc1C
CCCCO
CN1[C@@H]2CC(OC(=O)[C@H](CO)c3ccccc3)C[C@H]1[C@@H]1O[C@@H]12 (some centres undefined)
OCCN1CCNCC1
Cc1ccc(C(=O)c2cc(O)c(O)c([N+](=O)[O-])c2)cc1
O=c1oc(=O)c2cc3c(=O)oc(=O)c3cc12
